Out of some 5,400 compounds screened, about 190 (3.5%) showed an effect of 50% or more. Many of the other results were omitted from the sample, so strong results are more common in it than they were. Non-standard residues stand in square brackets, D forms with d. Residues, ends and D or L forms follow the SMILES beside them.
What follows are molecules tested on Vero-E6 (assay: primary screen, phospholipidosis by LipidTOX staining; higher = more effect of the substance). Conditions: 10 µM.
In short: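 Single-concentration screen at 10 μM, with DMSO 0.1 v/v % and amiodarone 10 μM as controls. Read-out is LipidTOX Red phospholipid staining, which tolerates aldehyde fixation, in Vero-E6 cells.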

| Compound | result_ITMP |
| --- | --- |
| CC(C)(N)c1cc(C(=O)N[C@@H]2CCc3ccc(OC4=C5CCC(=O)N=C5NC=C4)cc3C2)cc(C(F)(F)F)c1 | 28.9% |
| CCCCC(CC)CCC(CC(C)C)OS(=O)(=O)[O-] (stereo not shown) | -1.42% |
| Oc1ccnc(S)n1 | -2.88% |
| O=C(CN1CCN(Cc2ccc3c(c2)OCO3)CC1)N1c2ccccc2Sc2ccccc21 | 15.4% |
| O=C([O-])c1ccccc1-c1c2cc(I)c(=O)c(I)c-2oc2c(I)c([O-])c(I)cc12 | 7.91% |
| C[C@H](CCC(=O)O)[C@H]1CC[C@H]2[C@@H]3CC[C@@H]4C[C@H](O)CC[C@]4(C)[C@H]3C[C@H](O)[C@]12C | 0.11% |
| OC[C@@H](O)C(O[C@@H]1O[C@H](CO)[C@H](O)[C@H](O)[C@H]1O)[C@H](O)[C@@H](O)CO (stereo partly shown) | -8.28% |
| COc1ccc(CCNCc2ccc(OCc3ccc(Cl)nc3)c(OC)c2)cc1OC | 59.3% |
| CN1CCN(CCCN2c3ccccc3Sc3ccc(Cl)cc32)CC1 | 38.9% |
| Cc1ncc(-c2csc(NC(=N)N)n2)[nH]1 | -2.01% |
| CCN1CCC(n2cc(CNc3cc(Cl)c4ncc(C#N)c(Nc5ccc(F)c(Cl)c5)c4c3)nn2)CC1 | 9.34% |
| C[N+]1([O-])[C@@H]2C[C@@H](OC(=O)[C@H](CO)c3ccccc3)C[C@H]1[C@@H]1O[C@@H]12 (stereo partly shown) | -4.04% |
| COc1ccccc1C1(O)CCN(CCCn2c3ccccc3c3ccccc32)CC1 | 52.4% |
| C=CCN.ClCC1CO1 (stereo not shown) | -4.42% |
| N[C@@H](CSS(=O)(=O)[O-])C(=O)O | -1.62% |
| CC(=O)CC(=O)[O-] | 1.77% |
| O=C(O)c1ccc(N[C@H]2O[C@H](CO)[C@@H](O)[C@H](O)[C@@H]2O)cc1 | -5.7% |
| O=C1Nc2ccc(Cl)c3c2C1(CCCCN1CC=C(c2ccc(Cl)cc2)CC1)CCC3 (stereo not shown) | 70.2% |
| O[C@H]1[C@H]2[C@H](O)CCCN2C[C@H]1O | 0.57% |
| CCN(CC)CCCCN1c2ccccc2Oc2ccc(Cl)cc21 | 69.7% |
| C[C@H]1Oc2cc(cnc2N)-c2c(nn(C)c2C#N)CN(C)C(=O)c2ccc(F)cc21 [R4A_0001637_001 / SPE_A23124853] | -7.18% |
| COc1cc(Nc2c(C#N)cnc3cc(OCCCN4CCN(C)CC4)c(OC)cc23)c(Cl)cc1Cl | 68% |

| Compound | result_ITMP |
| --- | --- |
| Nc1ncnc2c1nc(Br)n2[C@@H]1O[C@@H]2COP(=O)([O-])O[C@H]2[C@H]1O | 15.8% |
| C[C@@]12C(=O)OC(=O)[C@]1(C)[C@H]1CC[C@@H]2O1 | 7.41% |
| C[C@@H]1C[C@H]2[C@@H]3CCC4=CC(=O)C=C[C@]4(C)[C@@]3(Cl)[C@@H](O)C[C@]2(C)[C@@]1(O)C(=O)CCl | 0.3% |
| CO[C@@]12[C@@H]3NC3CN1C1=C(C(=O)C(N)=C(C)C1=O)[C@@H]2COC(N)=O (stereo partly shown) | 0.39% |
| CN/C(=N\C#N)NCCSCc1csc(N=C(N)N)n1 | 2.7% |
| CN1CCN(CC/C=C2/c3ccccc3Sc3ccc(S(=O)(=O)N(C)C)cc32)CC1 | 61.9% |
| C[C@@H](Oc1cc(-c2cnn(C3CCNCC3)c2)cnc1N)c1c(Cl)ccc(F)c1Cl | 75% |
| CC(C)(C)[C@]1(O)C[C@@H]2OC(=O)C[C@@]23C(=O)O[C@@H]2OC(=O)[C@H](O)C213 (stereo partly shown) | -3.55% |
| CC(C)COCC(CN(Cc1ccccc1)c1ccccc1)N1CCCC1 (stereo not shown) | 66.8% |
| Cc1nc2ccc(Oc3ccc(F)cc3)cc2c(=O)n1C[C@H]1CCCN(C(C)C)C1 | 56.3% |
| O=S(=O)([O-])CCCS(=O)(=O)[O-] | -2.16% |
| C[C@]12CCC(=O)C=C1CCC1C2[C@@H](O)C[C@@]2(C)C1CC[C@]2(O)C(=O)COC(=O)CCC(=O)O (stereo partly shown) | -1.39% |
| CN(C)CCC=C1c2ccccc2CCc2ccccc21 | 39.7% |
| CCS(=O)(=O)N1CCN(c2ccc(Nc3ncc(C(N)=O)c(NC4CC4)n3)cc2)CC1 | 1.28% |
| CN(C(=O)CN1C(=O)COc2cc(Cl)c(Cl)cc21)[C@@H](CN1CCCC1)c1ccc(-c2cccc(C(N)=O)c2)cc1 | 41.8% |
| CN(C)CCOC1=Cc2ccccc2Sc2ccc(Cl)cc21 | 13.9% |
| O=C(NO)c1ccc(O)c(O)c1 | -2.75% |
| CC1(C)[C@@H]2C[C@H]1[C@@](C)(O)[C@@H](O)C2 | -2.34% |
| c1ccc(CNc2ncnc3nc[nH]c23)cc1 | -8.79% |
| COc1cc(N2CCC(N3CCN(C)CC3)CC2)ccc1Nc1ncnc(Nc2ccccc2S(=O)(=O)C(C)C)n1 | 44.8% |
| Cc1ccc(C(=O)Nc2cccc(C(F)(F)F)c2)cc1Nc1nc(-c2cccnc2)nc2c1cnn2C | -4.6% |
| N=C(N)Nc1nc(CSCCN/C=N/S(=O)(=O)c2ccc(Br)cc2)cs1 | 0.59% |

| Compound | result_ITMP |
| --- | --- |
| CC(=O)O[C@H]1CC[C@@]2(C)C(=CCC3C2CC[C@]2(C)C(=O)CCC32)C1 (stereo partly shown) | 0.97% |
| C=C1/C(=C\C=C2/CCC[C@]3(C)[C@@H]([C@H](C)CCCC(C)(C)O)CC[C@@H]23)C[C@@H](O)C[C@@H]1O | -1.95% |
| C[C@H]1[C@H](OC(=O)CCC(=O)O)O[C@@H]2O[C@@]3(C)CC[C@H]4[C@H](C)CC[C@@H]1[C@@]24OO3 | 7.77% |
| CC(C(=O)OC1CC2CCC(C1)N2C)c1ccc(Br)cc1 (stereo not shown) | 20.6% |
| CC/C(=C(\c1ccc(O)cc1)c1ccc(OCCN(C)C)cc1)c1ccccc1 | 20.4% |
| C[C@H](NC(=O)CCc1nc2ccccc2c(=O)[nH]1)c1ccccc1 [R4A_0003503_001 / SPE_K24283677] | -1.61% |
| CC(C)(C)c1ccc(-c2nc3cccc(N4CCN(Cc5ccc6nccnc6c5)CC4)c3[nH]2)cc1 | 5.05% |
| O=C(CCCN1CCC2(CC1)C(=O)NCN2c1ccccc1)c1ccc(F)cc1 | 20.3% |
| Cc1nc(=O)c2c([nH]1)CCSC2 | -2.05% |
| OCCOCCN1CCN(C2=Nc3ccccc3Sc3ccccc32)CC1 | 22.1% |
| NCCC(Oc1ccc(C(F)(F)F)cc1)c1ccccc1 (stereo not shown) | 62.2% |
| Cc1ccc2nc(N)nc(O)c2c1Sc1ccncc1 | 3.27% |
| C=CC(=O)Nc1cc2c(Nc3ccc(F)c(Cl)c3)ncnc2cc1C#CC(C)(C)N1CCN(C)CC1 | 36.6% |
| c1ccc2c(c1)Sc1ccccc1N2CC1CN2CCC1CC2 (stereo not shown) | 71.6% |
| CC(CN(C)C)CN1c2ccccc2Sc2ccccc21 (stereo not shown) [R4A_0005516_001 / SPE_A49225603] | 81.1% |
| CN(C)CC/C=C1\c2ccccc2Sc2ccc(Cl)cc21 | 51.1% |
| O=C(O)COc1ccc(C(=O)c2cccs2)c(Cl)c1Cl | -7.59% |
| Nc1ccc(C(=O)[O-])c(O)c1 | -0.28% |
| C[C@H](/C=C/[C@H](C)C(C)(C)O)[C@H]1CC[C@H]2/C(=C/C=C3C[C@@H](O)C[C@H](O)C3)CCC[C@]12C | -0.26% |
| OC[C@H]1O[C@@H]2O[C@H]3[C@H](O)[C@@H](O)[C@@H](O[C@H]4[C@H](O)[C@@H](O)[C@@H](O[C@H]5[C@H](O)[C@@H](O)[C@@H](O[C@H]6[C@H](O)[C@@H](O)[C@@H](O[C@H]7[C@H](O)[C@@H](O)[C@@H](O[C@H]8[C@H](O)[C@@H](O)[C@@H](O[C@H]1[C@H](O)[C@H]2O)O[C@@H]8CO)O[C@@H]7CO)O[C@@H]6CO)O[C@@H]5CO)O[C@@H]4CO)O[C@@H]3CO | -4.2% |
| CCOC(=O)C1CSC(Cc2ccc(OCc3ccc([N+](=O)[O-])cc3)cc2)N1 (stereo not shown) | -2.45% |
| CC(CN(C)C)CN1c2ccccc2Sc2ccccc21 (stereo not shown) [R4A_0005516_001 / SPE_M58473998] | 17.1% |

| Compound | result_ITMP |
| --- | --- |
| CCOC(=O)Nc1ccc2c(c1)N(C(=O)CCN(CC)CC)c1ccccc1S2 | 12% |
| CC(C(=O)O)c1ccc(C(=O)c2cccs2)cc1 (stereo not shown) | -0.4% |
| O=P([O-])(O)C(Cl)(Cl)P(=O)([O-])O | -2.27% |
| CC(C)c1cnn2c(NCc3ccccc3)cc(NCCCCCCN)nc12 | 53.6% |
| COc1cc(N)c(Cl)cc1C(=O)NC1CN2CCC1CC2 (stereo not shown) | -9.6% |
| COc1cc2c(NC3CCN(C4CCCCC4)CC3)nc(N3CCCN(C(C)C)CC3)nc2cc1OCCCN1CCCCC1 | -1.55% |
| CN(C)CCCN1c2ccccc2CCc2ccc(Cl)cc21 | 47.3% |
| CCN(CC)CCOC(=O)C1(c2ccccc2)CCCC1 | 2.32% |
| Cc1ccc(C)c(Oc2ccncc2C(=O)N2CCN(C3CC3)c3ccccc32)c1 | -4.61% |
| COc1ccc2c(C)nc(Nc3nc(=O)c(C)c(C)[nH]3)nc2c1 | 0.3% |
| COc1ccc2cccc(N3CCN(CCNC(=O)c4ccc(F)cc4)CC3)c2c1 | 14% |
| CNCC[C@H](Oc1cccc2ccccc12)c1cccs1 | 92.6% |
| CC(C)c1cc(C(=O)N2Cc3ccc(CN4CCN(C)CC4)cc3C2)c(O)cc1O | 8.21% |
| C[C@H](NC(=O)[C@@H](Cc1c[nH]c2ccccc12)NC(=O)[C@@H](N)Cc1cnc[nH]1)C(=O)N[C@@H](Cc1c[nH]c2ccccc12)C(=O)N[C@H](Cc1ccccc1)C(=O)N[C@@H](CCCCN)C(N)=O (H-H[dW]AW[dF]K-NH2) | -2.53% |
| Cc1cc2nc3c(=O)[nH]c(=O)nc-3n(C[C@@H](O)[C@@H](O)[C@@H](O)COP(=O)([O-])O)c2cc1C | 1.6% |
| CCOc1ccc(C(=O)OCCN(CC)CC)cc1 | 0.82% |
| O=C(NCCN1CCC2(CC1)C(=O)NCN2c1cccc(F)c1)c1ccc2ccccc2c1 | 55.1% |
| C[C@]12CC[C@H](O)CC1=CCC1C2CC[C@]2(C)C(=O)CC[C@@H]12 (stereo partly shown) | 13.7% |
| CCCCOc1ccc(C(=O)CCN2CCCCC2)cc1 | 4.72% |
| O=C(NCC(=O)N1CC[C@H](N[C@H]2CC[C@@](O)(c3ccc(-c4ncccn4)cn3)CC2)C1)c1cccc(C(F)(F)F)c1 | -0.29% |
| N=C(N)Nc1ccc2[nH]c3c(c2c1)C[C@@]1(O)C2Cc4ccc(O)c5c4[C@@]1(CCN2CC1CC1)[C@H]3O5 | -0.46% |
| CC(=O)Nc1ccc(NC(=S)NC(=O)c2ccc(C(C)(C)C)cc2)cc1 | 2.55% |
